# This is a sample that favours compounds with a hit; in the whole collection about 19% have one here.
# TDP1 block – blocks human tyrosyl-DNA phosphodiesterase 1; Q9NUW8; recombinant TDP1, AlphaScreen DNA substrate cleavage; Potency, µM (highest dose often 130 µM), for the others: at the highest dose activity change, negative = inhibition, actives largely listed as inhibitors; 350,000 tested, 0.28% active; AID 485290; note: potency is the fitted concentration of half-maximal effect; nearly all actives have a fitted effect of over 40% in size
# Target sequence (Q9NUW8 whole entry, looked up): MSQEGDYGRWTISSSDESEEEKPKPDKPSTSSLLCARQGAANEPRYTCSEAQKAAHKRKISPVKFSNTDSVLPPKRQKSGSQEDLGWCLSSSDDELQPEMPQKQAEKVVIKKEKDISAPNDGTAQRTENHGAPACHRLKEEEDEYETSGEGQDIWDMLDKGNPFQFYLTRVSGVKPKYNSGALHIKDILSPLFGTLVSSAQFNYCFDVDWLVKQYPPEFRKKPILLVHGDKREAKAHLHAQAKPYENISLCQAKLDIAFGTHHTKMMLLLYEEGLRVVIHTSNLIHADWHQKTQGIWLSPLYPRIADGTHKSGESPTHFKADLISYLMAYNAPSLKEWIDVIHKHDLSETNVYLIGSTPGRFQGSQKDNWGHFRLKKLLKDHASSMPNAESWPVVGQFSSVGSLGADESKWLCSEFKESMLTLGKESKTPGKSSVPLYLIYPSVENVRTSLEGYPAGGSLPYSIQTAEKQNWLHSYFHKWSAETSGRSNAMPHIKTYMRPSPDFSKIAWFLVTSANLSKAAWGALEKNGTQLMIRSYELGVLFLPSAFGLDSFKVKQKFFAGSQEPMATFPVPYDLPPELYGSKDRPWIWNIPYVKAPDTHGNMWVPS
#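 Recombinant human Tdp1 (E. coli-expressed, 1 nM final) preincubated with compounds 15 min at room temperature, then 5'-biotin/3'-phosphotyrosine-FITC DNA substrate (15 nM final) added for 5 min. AlphaScreen beads (10 ug/ml final) added 10 min; cleavage lowers signal.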
# DT40 TDP1 CPT – DT40-hTDP1 cell growth loss with CPT; chicken DT40 Tdp1-/-;hTDP1 cells + 20 nM CPT, ATP luminescence, 48 h; Potency, µM (titrated, usually from 46.2 µM), for inactives: at the top dose activity change, negative = growth inhibition, hits mostly inhibitors; 420,000 tested, 12% active; AID 686979; note: potency is the fitted concentration of half-maximal effect; nearly all actives have a fitted effect of over 55% in size
#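 Chicken DT40 Tdp1-/- cells stably complemented with human TDP1 were seeded at 400 cells/well in medium containing 20 nM camptothecin, exposed to pin-transferred compounds, and grown at 37 °C for at least 48 hr. Viability was read as ATP luminescence.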
# Giardia kill – kills Giardia lamblia. AID 540267. 340,000 tested, 0.15% active. activity change, % at 7.66 µM, hits read low. Giardia lamblia trophozoite viability; in the data active = activity change below about -80%; inconclusive = between about -30% and that limit;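 note: parasites exposed to compound for two days anaerobically before the ATP read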
#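 Giardia lamblia trophozoites (100 cells/well) were incubated with compounds for 48 h at 37 deg C under anaerobic conditions. Viability was read as ATP content by one-step luminescence after 15-30 min at room temperature.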
# IL-1B inflam inh – blocks inflammasome-driven IL-1 beta release; THP-1 LPS/ATP IL-1B secretion, AlphaLISA, 16 h; hits give low values; activity change, % at 57.5 µM; 360,000 tested, 4.7% active; in the data active = activity change below about -50%; inconclusive = mostly about -30% to -49%
#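 Secreted IL-1B measured by AlphaLISA bead assay after 16 h compound exposure of THP-1 cells; compounds (final up to 57.5 uM) added 1 h before LPS (250 ng/mL) and ATP (1.25 mM) stimulation; lower signal means less secretion.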
# DT40 TDP1 no CPT – qHTS for Inhibitors of human tyrosyl-DNA phosphodiesterase 1 (TDP1): qHTS in cells in absence of CPT; Potency, µM (top dose mostly 46.2 µM), for inactives: at the top dose activity change, negative = growth inhibition, hits mostly inhibitors; 420,000 tested, 15% active; DT40 Tdp1-/- hTDP1 cells, no CPT, ATP luminescence, 48 h; note: potency is the fitted concentration of half-maximal effect; nearly all actives have a fitted effect of over 55% in size
#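 Stably hTDP1-transfected Tdp1-null chicken DT40 cells were treated with library compounds minus camptothecin and grown for at least 48 hr at 37 °C, after which cellular ATP was quantified by luminescence.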
# ELG1 repair inh – ELG1-dependent DNA repair inhibition; HEK293T ELG1-luciferase reporter, luminescence, 16 h; DNA damage induced by 5-fluorouridine; Potency, µM (titrated, usually from 46.1 µM), without a hit: at the highest dose activity change, negative = inhibition, usual class: inhibitors; 330,000 tested, 2.3% active; note: potency is the fitted concentration of half-maximal effect; nearly all actives have a fitted effect of over 55% in size
#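 Quantitative HTS, concentration-response format. 2,000 cells/well co-treated with 5-fluorouridine and compound, 16 hr in 5% CO2 at 37 °C; ONE-Glo luminescence read after 30 min.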
# An asterisk follows results filed as active; ? = inconclusive; · = no result shown; [ ] = dose if it differs, or a comment. Unless noted, calls come from the whole dose curve; as a rule, active = well fitted curve in the direction sought with a large enough effect; inconclusive = small, poorly fitted or top-dose-only effect, or another doubt; inactive = no such curve, though single readings can be large; an effect the other way counts as inactive or inconclusive. % is set by controls: 0 for no effect and ±100 for the full control effect.
SMILES,TDP1 block,DT40 TDP1 CPT,Giardia kill,IL-1B inflam inh,DT40 TDP1 no CPT,ELG1 repair inh
Cc1nnc2ccc(-c3cccc(NS(=O)(=O)c4ccccc4[N+](=O)[O-])c3)nn12,-6%,23µM*,?,32,15µM*,?
Cc1cccc(NC(=O)Cn2c(=O)nc(-c3ccccc3)c3ccccc32)c1C,4%,?,·,·,21µM*,·
Cc1ccc(-c2onc(C)c2C)cc1S(=O)(=O)N1CCOc2ccc(Cl)cc21,-3%,?,·,·,15µM*,·
O=c1[nH]nc(SCc2nnc(-c3cccc(Cl)c3)o2)n1C1CCCCC1,·,?,5,-4,?,?
NS(=O)(=O)c1ccc(NC(=S)N2CCN(c3ccc(Cl)c(Cl)c3)CC2)cc1,4%,6.5µM*,-28,3,6.5µM*,-2%
COc1ccc(CONS(=O)(=O)c2ccc(NC(C)=O)cc2)cc1Cl,-2%,21µM*,-12,9,?,-14%
O=S(=O)(c1ccc2c(c1)OCCO2)N1CCC(n2nnc3cc(C(F)(F)F)ccc32)CC1,5%,?,6,-30,16µM*,?
Cn1c(Cl)c(C(=O)Nc2ccc(Cl)cc2)c2ccccc21,2%,?,-14,56,16µM*,15%
C=C(C)Cn1c(SCC(=O)c2ccc(OC)cc2)nc2sc3c(c2c1=O)CCCC3,·,10µM*,·,·,12µM*,·
COc1ccc(N2CC(NC(=O)C3CCCCC3)CC2=O)cc1 (stereo unspecified),0%,-8%,·,·,-22%,·
FC(F)(F)c1ccc(CN2C[C@@H]3C(c4ccccc4)C4(c5cccnc5)CC3(C4)[C@H]2c2ccccc2)cc1 (stereo partly specified),11%,?,-2,7,?,-3%
COC(=O)c1c(-c2cccs2)csc1NC(=O)c1ccc(C(C)(C)C)cc1,-12%,16µM*,·,·,15µM*,·
CCOC(=O)c1nnc(-c2ccccc2)nc1Oc1ccc(Cl)cc1,-8%,21µM*,-2,-71*,16µM*,-9%
COC(=O)c1ccc(N2CCN(C)CC2)c(NC(=O)c2cc3ccccc3o2)c1,1%,21µM*,-2,8,23µM*,-15%
O=C(C[n+]1ccccc1)N/N=C/c1ccccc1C(F)(F)F,·,2%,0,-16,17%,9%
N#CCCn1cc(/C=N/NC(N)=S)c(-c2ccccc2)n1,0%,?,3,7,?,?
Cc1ccc(S(=O)(=O)c2cnc(SCC(=O)Nc3ccccc3C(F)(F)F)[nH]c2=O)cc1C,1%,·,·,·,·,·
CCCN1CCc2nc(SCC(=O)Nc3ccc(C)c(Cl)c3)[nH]c(=O)c2C1,11%,?,-15,-8,18µM*,?
O=C(NC1CCCCC1)C(c1cccnc1)N(C(=O)CCl)c1cccc(Cl)c1 (stereo unspecified),5%,2.1µM*,-1,-93*,2.1µM*,21µM*
O=C(/C=C/c1cccc([N+](=O)[O-])c1)NCCSCc1ccccc1Cl,5%,-8%,2,?,-30%,-18%
CCC(=O)N1CCCC(C(=O)NCc2ccc(C(C)C)cc2)CC1 (stereo unspecified),·,6%,·,29,-7%,·
O=C(CSc1nnc(-c2ccc3c(c2)OCO3)n1-c1ccccc1)c1ccccc1,5%,16µM*,6,7,23µM*,1%
Cc1cccn2c(=O)cc(COc3cccc(NC(=O)Nc4cccc(Cl)c4)c3)nc12,3%,-1%,·,·,-1%,·
COc1cccc(CNC(=O)C(=O)NCC(c2ccco2)S(=O)(=O)c2cccs2)c1 (stereo unspecified),5%,?,·,·,?,·
CCCCn1cc2c(c1-c1ccccc1Br)c(=O)n(C)c(=O)n2C,7%,23µM*,·,·,16µM*,·
SMILES,TDP1 block,DT40 TDP1 CPT,Giardia kill,IL-1B inflam inh,DT40 TDP1 no CPT,ELG1 repair inh
COc1cccc(CNC(=O)Cn2cccc2C(=O)c2ccccc2C)c1,4%,-16%,8,-10,-2%,26%
COc1cc(NC(=O)COc2cccc(C)c2C)ccc1NC(=O)c1ccco1,-4%,-20%,-10,-5,?,?
CCOc1cc(N2CCOCC2)c(OCC)cc1NC(=O)c1c(-c2ccccc2)noc1C,4%[56.1 µM],?,-1,5,-54%,?
CCOc1ccc(-c2nnc(SCC(=O)Nc3cccc(C#N)c3)o2)cc1,-6%,?,·,·,?,·
Cc1nc(-c2ccc(NC(=O)C3CCCCC3)cc2)cs1,-3%,-22%,-3,-14,21µM*,?
O=C1N=C(N2CCCC2)S/C1=C\c1ccccc1,0%,-24%,4,-6,-20%,16%
S=C(NCCCN1CCOCC1)NC1CC1,0%,-9%,-10,-1,4%,5%
COc1cc(/C=C/c2nc3cc(Cl)ccc3c(=O)n2-c2cccc(C(F)(F)F)c2)cc(OC)c1OC,-3%,?,·,·,?,·
C[C@@H]1CC[C@]2(C(=O)O)CC[C@]3(C)C(=CCC4[C@@]5(C)C[C@@H](O)[C@H](O)[C@@](C)(CO)C5CC[C@]43C)C2[C@H]1C (stereo partly specified),6%,·,·,·,·,·
Cc1ccc(Cc2c(C3CCCCC3)nc3c4ccccc4ccn23)cc1,·,?,·,34,23µM*,·
O=C(NCCc1ccc(Cl)cc1)C1CCN(C(=O)N2CCOc3ccccc32)CC1,·,26µM*,-7,-27,23µM*,?
COc1cc(-c2nc(-c3ccc(NC(=O)c4ccc(Br)o4)cc3)no2)cc(OC)c1OC,6%,13µM*,19,42,16µM*,10µM*
CN1CCN([C@H]2CS(=O)(=O)N[C@@H]2COCc2ccccc2)CC1,·,?,·,22,4%,·
